Measurements as given in PubChem BioAssay AID430 (Sanford-Burnham Center for Chemical Genomics, 2006).
Out of some 63,000 compounds screened, about 1,100 (1.7%) were called active. The full list was thinned out, with actives kept by preference. Results with a measured potency or affinity are listed apart. Unmarked numbers belong to inactive results. Cut-off read from the data, not from the text of the source: active = cytotoxicity above about 50%; inactive = the rest.

Test: HPDE-C7 pancreatic duct cell viability loss – fluorescence, HTS (AID 430);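 note: cells exposed to compound for 48 hours before viability readout; 0% = vehicle and 100% = reference cytotoxic drug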
Conditions: HPDE-C7 pancreatic duct cells viability, at 10 µM, stronger effect = higher value

Structure (SMILES)	cytotoxicity
Cc1cc(C(=O)CSc2nnc(-c3ccccc3)n2C)c(C)n1C	5.7%
c1ccc(CCn2nnnc2C(c2cccs2)N2CCOCC2)cc1 (centres undefined)	3.6%
Cc1nc(NC(=O)c2ccccc2)sc1-c1csc(NCc2ccco2)n1	63.4% (active)
CC1CCCCN1S(=O)(=O)c1ccc(NC(=O)c2cccs2)cc1 (centres undefined)	52.1% (active)
Cc1noc(C(=O)Nc2sc3c(c2C#N)CCC3)c1Cl	19%
N#CCC(=O)N1CCn2c1nc1ccccc12	-11.2%
COc1ccc(-c2nnc(SCc3ncc(-c4ccccc4)o3)o2)cc1	-2.9%
CCNc1nc(NC(C)C)nc(N(C#N)Cc2ccccc2)n1	6.3%
COc1cc(C(=O)Nc2ccccn2)cc(OC)c1OC	5.4%
CCC(C(=O)c1ccc(O)cc1)c1ccccc1 (centres undefined)	9.4%
COc1ccc(OC)c(Nc2cc(C)nc3ccccc23)c1	-3.8%
COc1ccc(CC(NC(C)=O)C(=O)N2CCN(C(=O)Nc3ccc(Cl)cc3)CC2)cc1OC (centres undefined)	4.9%
COc1ccc(/C(O)=C2\C(=O)C(=O)N(c3cc(C)on3)C2c2ccccc2OC)cc1 (centres undefined)	-1.9%
COc1ccc2c(c1)sc1nc(-c3ccccc3)cn12	53.2% (active)
COCc1cc(=O)[nH]c(Nc2nc3ccc(C)cc3o2)n1	51.7% (active)
COC(=O)c1c(-c2ccc(F)cc2)noc1N	-23.1%
CCOC(=O)c1cccc(NC(=O)CSc2nnc(-c3cccnc3)n2CC)c1	-5.8%
CN1/C(=C\C(=O)C(F)F)C(C)(C)c2ccccc21	-24.8%
Cc1csc2ncc(C(=O)Nc3ccccc3Cl)c(=O)n12	-6.7%
COC(=O)CNC(=O)COC(=O)C(Cc1ccccc1)NC(=O)c1ccco1 (centres undefined)	6%
COc1ccccc1-c1nn2c(-c3ccccc3Cl)nnc2s1	-14.1%
COc1ccc(Nc2cc(=O)n(C3CCCCC3)c(=O)[nH]2)c(OC)c1	-11.4%
CC1CCCCN1CCn1cnc2c([nH]c3ccccc32)c1=O (centres undefined)	-2.1%
COc1cccc(NC(=O)CSC2=C(C#N)C(c3ccco3)C3=C(CCCC3=O)N2)c1 (centres undefined)	22.1%

Structure (SMILES)	cytotoxicity
COc1ccccc1OCc1nc(C#N)c(NCc2ccco2)o1	3.4%
O=C(O)/C=C/c1ccc(O)c(O)c1	-18.3%
Oc1ccc2ccccc2c1C=NC12CN3CCN(CN(C3)C1)C2	0.3%
CCSc1nnc(NC(=O)CSc2nnc(Cc3cccn3C)n2-c2ccc(C)cc2)s1	39.6%
CCn1c(C(=O)NCc2cccnc2)cc2sc(Cl)cc21	1.8%
Cc1cc(NC(=O)c2ccccc2-c2ccccc2C(=O)O)no1	5.8%
Cc1c(NC(=O)c2ccc(=O)oc2)c(=O)n(-c2ccccc2)n1C	-6.7%
COc1ccc(-c2ccc(SCC(=O)NCc3ccco3)nn2)cc1	-13.7%
Cn1cc(Cl)c(C(=O)N2CCN(c3ncccn3)CC2)n1	3.1%
O=C(NC1CCCCC1)c1sc(=S)n2c1[nH]c(=O)c1ccccc12	82.6% (active)
Cc1c(Cl)cccc1NC(=O)CC(C(=O)O)C1CCCO1 (centres undefined)	7.8%
CC1CCCCN1C(=O)CSc1nc2cc3c(cc2c(=O)n1Cc1ccc2c(c1)OCO2)OCO3 (centres undefined)	0.1%
CC(C)Cc1nc(N2CCOCC2)c(C#N)c2c1CCC2	74.1% (active)
CC(C)(C)c1ccc(-c2nc(C#N)c(NCc3ccncc3)o2)cc1	54.6% (active)
Cc1ccc(NC(=O)NC2(C(=O)NCc3ccco3)CCCCC2)cc1	-5.6%
CCCCCn1c(CN2CCN(c3cccc(Cl)c3)CC2)nc2c1c(=O)[nH]c(=O)n2C	43.9%
CC(C)(C)OC(=O)N[C@@H](Cc1ccccc1)c1nnc(S(=O)(=O)Cc2cccc(F)c2)o1	-10.9%
O=C1c2oc3ccc(Br)cc3c(=O)c2C(c2cccnc2)N1Cc1ccco1 (centres undefined)	-14.2%
C=CCn1cnc2c(c1=O)c1nc3ccccc3nc1n2/N=C/c1cccc(OC)c1	48.5%
NC(=O)c1cc2ccc(O)cc2oc1=Nc1ccccc1	5.3%
Cn1c(=O)c2c(nc(N3CCCCCC3)n2CC(O)COc2ccccc2)n(C)c1=O (centres undefined)	3.5%
O=C(Nc1ccc(Cl)cn1)c1cccc(F)c1	53.4% (active)
Cc1cc(C(=O)NCCN2CCN(c3cccc(Cl)c3)CC2)n(-c2ccccc2)n1	55.2% (active)
Cc1cc(Cl)c2c(c1)[C@]1(C(=O)N2)[C@@H]2C(=O)N(Cc3ccccc3)C(=O)[C@@H]2[C@@H]2CCCN21	-13.3%

Structure (SMILES)	cytotoxicity
Oc1ccccc1-c1nc(NCc2ccco2)c2ccccc2n1	0.8%
COc1ccc(-c2cc(-c3cc(F)ccc3O)[nH]n2)cc1OC	8.9%
CCCCN(C)S(=O)(=O)c1ccc(C(=O)Nc2nnc(-c3cccs3)o2)cc1	59.9% (active)
Cc1cc(C(=O)CSc2nnc(Nc3ccccc3)s2)c(C)n1CC1CCCO1 (centres undefined)	2.6%
Cn1c(=O)c(=O)n(C)c2cc(S(=O)(=O)N3CCN(c4cccc(C(F)(F)F)c4)CC3)ccc21	71.5% (active)
COc1ccc(NC(=O)c2ccc(CN3CCN(c4ccccc4)CC3)cc2)cc1OC	-17.4%
Cc1cc(N2CCN(c3ccccc3)CC2)n2c(n1)nc1ccccc12	-8.6%
COc1cc2c(cc1OC)C(/C(C#N)=N\O)=NC(C)(C)C2	13%
O=C(c1ccncc1)N1CCN(C(=O)c2cccs2)CC1	-5.3%
O=C(CSc1nnc(C2CC2)n1Cc1ccccc1)c1ccc(S(=O)(=O)N2CCOCC2)cc1	-8.3%
COc1ccc(-c2n[nH]c(C)c2-c2cnn(-c3ccccc3)c2)c(O)c1	36.4%
COc1ccc(-c2nnc(NC(=O)c3cc(Cl)ccc3Cl)o2)cc1	33.1%
O=C(Nc1nnc(-c2cccs2)o1)c1cccc(F)c1	41.3%
O=C(CCc1nc2ccccc2c(=O)[nH]1)OCc1nnc(-c2ccccc2)o1	8.5%
CC(=O)c1c(C)[nH]c(C(=O)N2CCc3ccccc32)c1C	1.3%
CC(C)c1nnc(NC(=O)Cc2cccs2)s1	1.9%
Cn1c(=O)[nH]c(=O)c2c1nc(CN1CCN(c3cccc(Cl)c3)CC1)n2Cc1ccccc1Cl	-3.5%
O=C(NC1CCS(=O)(=O)C1)c1ccccc1C(=O)c1ccccc1 (centres undefined)	-4.3%
O=C(NCc1ccco1)c1ccc(S(=O)(=O)N2CCCc3ccccc32)cc1	-2.8%
COc1ccc(OC)c(Nc2nc(-c3ccc(O)c(O)c3)cs2)c1	67.2% (active)
CNc1ccccc1-c1nc2ccccc2n(C)c1=O	56.7% (active)
Cc1cc(C)nc(-n2nc(C)cc2NC(=O)c2ccc(Br)o2)n1	25.7%
COc1ccc(C2C(C#N)=C(C)NC3=C2C(=O)c2ccccc23)cc1 (centres undefined)	55.2% (active)
O=C(NCc1cccnc1)C1c2ccccc2C(=O)N1Cc1ccco1 (centres undefined)	-4.7%

Structure (SMILES)	cytotoxicity
CCCCCSc1nc2c(cnn2-c2ccccc2)c(=O)[nH]1	57.7% (active)
CC1(C)CC(=O)C2=C(C1)Oc1ncn(CCCn3ccnc3)c(=N)c1C2c1ccccc1 (centres undefined)	5.8%
CCN(CC)C(C(=O)Nc1ccc2c(c1)OCO2)c1ccccc1 (centres undefined)	5%
CCc1nc2ccccc2n1CC(=O)N(C(C)CC)C1CCS(=O)(=O)C1 (centres undefined)	-20.3%
Cc1c(NC(=O)c2cc(-c3ccccc3)on2)c(=O)n(-c2ccccc2)n1C	-4.6%
COC(=O)c1ccc(C)c(NS(=O)(=O)c2ccc(NC(C)=O)cc2)c1	20.6%
O=C1Nc2ccccc2C12OCCCCO2	-24.6%
COc1cccc(C2=CC(c3ccc(N(C)C)cc3)n3nnnc3N2)c1 (centres undefined)	-3%
c1cncc(-c2nc(NCc3ccco3)c3ccccc3n2)c1	5.3%
Fc1ccc(Br)cc1C1C=C(c2ccc(Br)s2)Nc2ncnn21 (centres undefined)	55% (active)
COc1ccccc1CN(Cc1ccco1)S(=O)(=O)c1ccc(-n2cnnn2)c(OC)c1	19.4%
O=c1oc2ccccc2n1CSc1nc2ccccc2s1	-4%
CCC(Sc1nc2cc3c(cc2c(=O)n1Cc1ccco1)OCO3)C(=O)Nc1ccccc1OC (centres undefined)	-11.3%
O=C(Cn1c(=O)n2ncnc2c2c3c(sc21)CCCC3)c1ccccc1	-18.5%
Cc1ccccc1-n1c(SCc2cc(=O)n3ccccc3n2)nc2[nH]ncc2c1=O	-8%
CCN(CC)S(=O)(=O)c1cccc(-c2nnc(SCC#N)n2Cc2ccccc2)c1	3.5%
CCn1ncc(C2=NOC(C(=O)Nc3c(C)nn(Cc4ccc(F)cc4)c3C)C2)c1C (centres undefined)	25.1%
Cc1ccc(C2(C(F)(F)F)NC(=O)N3CCCN=C3S2)cc1 (centres undefined)	-18.8%
CC(=O)N1c2c(cc(Br)cc2S(=O)(=O)NCC2COc3ccccc3O2)CC1C (centres undefined)	13.1%
O=C(NC1CCCC1)C1CCCN1C(=O)Nc1ccccc1Cl (centres undefined)	-20.3%
O=C(NCc1ccco1)C1CCCCN1S(=O)(=O)c1ccc(F)cc1 (centres undefined)	-4.3%
CCN(CC)c1ccc(NC(=O)c2cc(OC)cc(OC)c2)c(C)c1	53.5% (active)
